Measurements published in the supplement of paper PMC6555819.

What was measured:
Assay in all cases: PBM binding z-score (relative to random genomic background probes); higher = stronger binding; sequences stand for … in GC…GCGATTGACAGCGTAGAATGAAGG
[1] = system: RARb homodimer (NR concentration 270 nM)
How it was run: (§1)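 Custom Agilent 4×180K protein-binding microarrays carried double-stranded probes, each with a 34-nt variable region. These regions held direct-repeat seeds, single-nucleotide variants, half-site ablations and random human genomic background sequences. Ligand-free nuclear receptor dimers were incubated on the arrays for 1 h, antibodies against each partner (one per run) detected binding, and scanned fluorescence was regression-normalized. Binding z-scores take the random background probes as reference.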

[2] = system: RARg:RXRa (NR concentration 270 nM, RXRa partner concentration 90 nM)
How it was run: as §1

[3] = system: RARg homodimer (NR concentration 270 nM)
How it was run: as §1

[4] = system: RXRa DBDmut IVT, anti-RXR (DBD mutation: RXRa K156A/R161A, NR concentration 90 nM)
How it was run: as §1

[5] = system: RXRa homodimer (NR concentration 180 nM)
How it was run: as §1

[6] = system: THRa:RXRa (NR concentration 90 nM, RXRa partner concentration 90 nM)
How it was run: as §1

[7] = system: THRa homodimer (NR concentration 90 nM)
How it was run: as §1

[8] = system: VDR homodimer (NR concentration 270 nM)
How it was run: as §1

Row | Sequence | PBM binding z-score [1] | PBM binding z-score [2] | PBM binding z-score [3] | PBM binding z-score [4] | PBM binding z-score [5] | PBM binding z-score [6] | PBM binding z-score [7] | PBM binding z-score [8]
1 | TCTCGGAGGACACGAAAGGTCAGAGCACGACATC | 4.5 | 5.01 | 5.15 | 1.04 | 4.09 | 3.67 | 1.29 | 1.49
2 | CAAACTAGGTCAAGAGGTCAAGGTCCGCTTCCCG | 5.98 | 7.92 | 7.98 | 2.28 | 8.06 | 4.25 | 3.13 | 3.74
3 | GGAACGAGGGCAAAGTTGATAGCTTCTGTCGACG | 1.06 | 1.82 | 1.32 | 2.55 | 1.72 | 1.13 | -0.251 | 1.22
4 | TTACCAAGGTGAGCTGAGGTCGTTAATCCAACTC | 1.49 | 0.963 | 0.731 | -0.172 | 1.12 | 4.42 | 1.8 | 1.33
5 | CCGACTGGGGCAGAAACGTTACCATACCATCCGG | -0.276 | -0.119 | -0.0645 | -0.654 | -0.341 | -0.691 | -0.735 | -0.552
6 | TTACCAAGTTGAGCTGAGGTCGTTGATCCAACTC | 0.944 | 0.311 | 0.0622 | 0.245 | 0.839 | 4.34 | 1.77 | 2.04
7 | CCTAATGGGCCAAAGGTCATTGATTCCAATGCTC | 4.39 | 5.84 | 5.06 | 1.72 | 7.11 | 3.26 | 0.623 | 1.9
8 | TAATATAGGTAAACAGGTGAAAGTCCGTAAGTTA | 0.737 | 0.857 | 0.756 | 0.169 | 1.26 | 0.862 | 0.313 | 0.444
9 | CCTACTGGGCAACGAAAGGTCATTGATTCAGTGA | 4.44 | 4.88 | 4 | 0.496 | 4.73 | 3.09 | 0.612 | 2.35
10 | TAGCCTAGGTCATGCGGTCCAGTATAGTGTCGGC | 3.08 | 3.75 | 4.51 | 1.05 | 2.94 | 3 | 1.32 | 1.54
11 | CCGACTGGGGCAAGGGTACCATAACGCACAGCCA | 0.569 | 0.349 | 0.692 | -1.52 | 0.269 | -0.0335 | -0.368 | -0.448
12 | CATACAGTGTCAGCTAGGCCAGAGTAGGGACGGC | 0.245 | 0.397 | 0.832 | -0.017 | 0.0865 | 0.027 | 0.00703 | -0.455
13 | CGTCCAAGGTCAATGCTAGGTCAGTAAAAGCATT | 4.89 | 7.54 | 6.94 | 3.31 | 5.24 | 4.28 | 2.63 | 2.92
14 | ATCTCTAGGTAACCAAGTTCAGTGCATGCCGAAC | 1.69 | 0.735 | 0.952 | 1.12 | 0.814 | 1.62 | 0.968 | 3.1
15 | GCTTGAAGATCAAGGTTAAGAAAGACTAAGCTAA | 0.0789 | 0.319 | 0.181 | -0.437 | 0.877 | 1.02 | -0.36 | -0.116
16 | GATACAGGGTCAAGGCGAGAGTACGCGTATTGAT | 3.23 | 5.39 | 4.87 | 2.77 | 5.61 | 3.32 | 1.11 | 2.48
17 | CGAACTAGGTCATCCAGGACAGTGGATACATTGA | 3.05 | 4.08 | 4.8 | 2.01 | 2.9 | 3.74 | 1.96 | 2.06
18 | TCTATTAGTGGAAGGGCAACCGACGAGTCCGTTT | 1.21 | 0.443 | 0.673 | 1.28 | 0.619 | 0.13 | 0.0131 | 1.3
19 | CGTCCAAGCTCATAGGAGGTCAGTGAAGACAGAT | 2.8 | 1.69 | 2.04 | 0.593 | 1.22 | 2.38 | 0.642 | 0.938
20 | TTTGCTAGGTCAGTTGGTCAGCTAACGAGCTGCC | 2.57 | 2.76 | 3.54 | 0.279 | 0.82 | 1.42 | 0.0567 | -0.505
21 | TTACCAAGGTGAAAGGGCGTTGATGCACGCCTTG | 1.2 | 1.59 | 0.688 | -0.264 | 2.14 | 1.99 | 0.369 | 0.227
22 | TCATATAGGTAAATGCTAGATGAAAGTCCGATCT | -0.248 | 0.314 | 0.454 | 1.15 | 0.617 | -0.0472 | -0.457 | 0.317
23 | GGAACGAGGGCATTCGAGTTTATAGCATGGCGAT | 0.829 | 1.22 | 1.53 | 3.83 | 0.915 | 3.48 | -0.483 | 4.64
24 | CCTCGGAGGACAACAGGAGGTCACAGCTGCCAGA | 4.25 | 4.52 | 3.89 | 0.736 | 3.9 | 3.81 | 2.24 | 2.42
25 | ATCTCTAGGTAACAAATTCAGTGAAAGAGAGGAC | 0.688 | 0.707 | 0.762 | -0.0663 | 0.508 | 1.02 | 0.762 | 0.435
26 | CCGTACGGGTCACTCCAGGTTATAGCATCGGAGT | 3.26 | 4.74 | 4.74 | 1.62 | 5.04 | 5.05 | 0.303 | 1.37
27 | CGTCCAAGGTCAAGGTCGGTGAAAGAGACTCGAA | 4.27 | 6.3 | 6.78 | 3.67 | 5.99 | 4.11 | 2.88 | 2.44
28 | CCTACTGGGCCAAGGTCAGTGATCAGTCAAAGCA | 2.89 | 2.37 | 2.48 | -0.721 | 1.4 | 2.31 | 1.15 | 0.568
29 | GCGACTGGGGCATCAGCAGGTTATCATAACTTAA | 0.979 | 0.933 | 0.586 | -0.0902 | 0.555 | 1.05 | -0.305 | -0.259
